Test results: PubChem BioAssay AID2685 (National Center for Advancing Translational Sciences (NCATS), 2010)
The whole screen tested about 320,000 compounds, of which about 2,100 (0.66%) were called active. Inconclusive results (about 53%) are left out. Calls come from the whole dose curve; as a rule, active = well fitted inhibition curve with a large enough effect in the signal ratio, with a control signal flat (not every such curve was filed as active); inconclusive = small, poorly fitted or top-dose-only effect, or effect the other way, or a change in a side signal; inactive = flat fitted curve, though single readings scatter; the % refers to the signal ratio. The sample as a whole holds a higher share of actives than the screen did.

experiment: qHTS Assay for Lipid Storage Modulators in Drosophila S3 Cells; settings: BODIPY lipid droplet fluorescence, 18-24 h, cells fed with added oleic acid; cell number change: measured here: cell count max response; series mostly up to 46.1 µM;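 for cell number change: cells counted by Cell Tracker Red CMTPX staining in the red channel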
Outline: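 Laser-scanning cytometry quantifies lipid droplet accumulation (500–530 nm total intensity; droplet/cell object ratio) in oleic acid-fed (400 uM added) Drosophila S3 cells treated with a concentration series. 20 uM Triacsin C defined 100% inhibition.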
Potency is the fitted concentration of half-maximal effect.

Row | Compound | Potency | cell number change [%]
1 | CCOC(=O)C(=CNc1ccc(S(N)(=O)=O)cc1)C(=O)OCC | inactive | -11.4
2 | O=C(C1CCC1)N1CCCc2cc(S(=O)(=O)N3CCN(c4ccccc4)CC3)ccc21 | 3.26 µM (active) | -3.36
3 | COc1ccccc1NC(=O)CCNS(=O)(=O)c1ccc2c(c1)CC(C)N2C(=O)C1CC1 (stereo not given) | inactive | 3.62
4 | Cc1cc(C)c(C)c(S(=O)(=O)N2CCC(C(=O)N3CCCC3)CC2)c1C | inactive | 0.752
5 | Cc1ccc(NC(=S)NC(C)CCc2ccccc2)cc1C (stereo not given) | inactive | 23.4
6 | O=C1C2C(C(=O)N1Cc1cccnc1)C1C=CC2C12CC2 (stereo not given) | inactive | -2.7
7 | O=C1Nc2ccccc2N(O)N1c1cc(-c2ccccc2Cl)no1 | inactive | 
8 | Cc1ccc(-n2ncc3c(=O)[nH]c(SCC(=O)N4CCCc5ccccc54)nc32)cc1 | inactive | 
9 | COc1cc(CNC2CCCCCCC2)c(Br)cc1OCCO | inactive | -14
10 | O=C(Nc1ccc(F)cc1)C(c1ccccc1)N1CCN(C(=O)c2ccco2)CC1 (stereo not given) | inactive | 
11 | Cc1ccc(C(C)C)c(OCC(=O)NNC(=O)C(C(C)C)N2C(=O)c3ccccc3C2=O)c1 (stereo not given) | 16.4 µM (active) | -20.9
12 | COc1ccccc1CN1CCSCC1 | 23.1 µM (active) | -20
13 | O=C(NCc1ccc(Cl)cc1)c1cc([N+](=O)[O-])ccc1Cl | inactive | 16.3
14 | COc1ccc(N2C(=O)/C(=C/c3ccc([N+](=O)[O-])cc3)N=C2C)c(OC)c1 | inactive | -0.57
15 | CCOc1ccccc1NC(=O)C1CCCN(S(=O)(=O)c2cccc3nsnc23)C1 (stereo not given) | inactive | -15.5
16 | N=c1c(C(=O)NCCc2ccccc2)cc2c(=O)n3ccccc3nc2n1CCCN1CCOCC1 | 6.51 µM (active) | -19
17 | COc1ccc(CCN(C)C(=O)c2cc(=O)c3ccccc3o2)cc1OC | 0.731 µM (active) | -2.86
18 | O=C(CCCN1C(=O)/C(=C/c2ccccc2)SC1=S)N1CCOCC1 | inactive | 15.4
19 | COc1ccc(C2=NC(c3ccccc3)CO2)cc1 (stereo not given) | inactive | -8.42
20 | COC(=O)c1cc(CNC(=O)c2sccc2-c2ccccc2)ccc1OC | inactive | -10.7
21 | Cc1ccc(N(CC(=O)NC2CCCCC2)S(=O)(=O)c2c(C)nn(C)c2C)cc1 | inactive | 5.73
22 | Cc1cccc(-n2ncc3c2CCCC3NC(=O)CCN2CCCCO2)c1C (stereo not given) | inactive | -4.74
23 | O=C(c1ccc(CS(=O)c2ccccc2Cl)o1)N1CCCCCC1 (stereo not given) | inactive | -21.2
24 | CC1(C)CC(=O)N(c2ccccc2)C1(C)O (stereo not given) | 0.164 µM (active) | 6.8

Row | Compound | Potency | cell number change [%]
25 | C=CCn1c(O)c(C=Nc2ccc(Cc3ccncc3)cc2)c(=O)[nH]c1=S | inactive | 1.96
26 | Cc1ccc(-n2ncc3c2CC(C)(C)CC3NC(=O)CCn2cncn2)cc1 (stereo not given) | inactive | -18.7
27 | O=C(OCCCc1cc2ccccc2c(=O)o1)c1ccc2c(c1)OCO2 | inactive | -12
28 | O=[N+]([O-])c1ccccc1N/N=C/c1ccccc1 | inactive | -10.2
29 | CCOC(=O)C1=C(C)N=c2s/c(=C\c3ccc(OCC(=O)O)c(OC)c3)c(=O)n2C1c1ccc(OC)cc1 (stereo not given) | inactive | 8.11
30 | O=C(CN1C(=O)NC2(CCCC2)C1=O)Nc1cc(Cl)ccc1Oc1ccccc1 | inactive | 2.01
31 | CCCCn1c(=N)n(CC(=O)O)c2ccccc21 | inactive | -0.932
32 | CN1CCN(Cc2nc(N)nc(Nc3ccc4c(c3)OCCO4)n2)CC1 | inactive | -0.153
33 | CCc1ccc(CNC(=O)C2Cc3cc(S(=O)(=O)N4CCCC4)ccc3N2C(C)=O)cc1 (stereo not given) | 11.6 µM (active) | -14.2
34 | Cc1ccc(C(O)(C(=O)NNc2ccc3ccccc3n2)c2ccc(C)cc2)cc1 | inactive | -2.27
35 | O=C1Nc2cc(C(=O)NCCCN3CCCC3)ccc2S/C1=C\c1ccccc1 | inactive | -4.94
36 | CN(Cc1ccc2c(c1)OCO2)C(=O)c1cc(-c2ccccc2)c(N2CCOCC2)s1 | inactive | -5.64
37 | Cc1ccc(S(=O)(=O)N(C)/N=C/C=C/c2ccccc2)cc1 | inactive | -10.7
38 | CCN1C(=O)[C@H]2[C@@H](c3ccc(C)cc3)N3C(=O)N(c4ccccc4)C(=O)[C@@]3(CC)[C@H]2C1=O | inactive | 16.2
39 | O=C(CSc1nnc(-c2ccccc2Cl)o1)N1CCCCC1 | inactive | 
40 | COc1ccc(CCNc2ncnc3sc(C)cc23)cc1OC | 4.11 µM (active) | -27
41 | Cc1ccc(SCc2ccc(C(=O)NCc3cccnc3)cc2)cc1 | inactive | 5.01
42 | COc1ccccc1C1NC(=O)NC(C)=C1C(=O)OCc1ccccc1 (stereo not given) | inactive | 8.03
43 | COc1ccc(C(=O)O)cc1S(=O)(=O)Nc1cc(Cl)ccc1N1CCOCC1 | inactive | 11.4
44 | COC(=O)[C@@]12CCCCN1[C@H](c1ccc(-c3ccc(OC)cc3)cc1)[C@@H]1C(=O)N(C)C(=O)[C@@H]12 | inactive | 
45 | OC(COc1ccc(C2C=CCC2)cc1)CN1CCCCC1 (stereo not given) | 0.731 µM (active) | 1.19
46 | COc1ccccc1CNCC(c1ccccc1)c1ccccc1 | 1.46 µM (active) | -20
47 | COc1cccc(-c2csc3nc[nH]c(=O)c23)c1 | 20.6 µM (active) | 
48 | Cc1ccc(NC(=O)CCC(=O)NNS(=O)(=O)c2ccc(Cl)cc2)cc1C | inactive | -13.3

Row | Compound | Potency | cell number change [%]
49 | COc1ccc(C2CC(c3ccc(OC)cc3OC(C)=O)=NN2C(=O)c2ccccc2)cc1 (stereo not given) | inactive | -16.6
50 | O=C(O)c1ccc(S(=O)(=O)/N=C2\C=C(Nc3ccccc3F)C(=O)c3ccccc32)cc1 | 6.51 µM (active) | 2.14
51 | O=C(O)C1CC1C(=O)N1CCN(c2ccc(Cl)c(Cl)c2)CC1 (stereo not given) | inactive | 16.3
52 | Cc1ccc(/C=N/NC(=O)c2csc3c2CCCC3)cc1 | 16.4 µM (active) | -23.6
53 | Cc1ccc(-c2ccc(/C=N/n3cnnc3)o2)cc1 | inactive | 8.97
54 | COc1ccccc1N(CC(=O)Nc1cccnc1)S(=O)(=O)c1ccccc1 | inactive | -18
55 | O=C(CS(=O)(=O)c1c[nH]c2ccccc12)Nc1ccc(F)cc1 | inactive | 1.05
56 | CCc1ccc(NC(=O)C/C(C)=N/NC(=O)OCc2ccc(OC)cc2)cc1 | inactive | 1.96
57 | CCN(Cc1ccccc1)c1ccc(/C=N/NC(=S)NC(C)C)cc1 | inactive | -13
58 | Nc1ncc(-c2nnnn2-c2ccc(Cl)cc2)c(-c2ccc(Cl)cc2)n1 | inactive | 22.6
59 | CCCN(CCC)CCCNC(=O)C1CCC(CNS(=O)(=O)c2cccc3nsnc23)CC1 (stereo not given) | inactive | -15
60 | O=C(COc1ccc2c(c1)CCC2)N1CCN(c2cccc(C(F)(F)F)c2)CC1 | inactive | 20.7
61 | CCN1CCN(c2ccc(S(=O)(=O)N3CCCCC3)cc2NC(=O)c2ccc(F)cc2)CC1 | inactive | 
62 | CCn1c(SCC(=O)c2ccccc2)nc2c(c1=O)SC(C)C2 (stereo not given) | inactive | 
63 | CC(=O)Nc1ccc(S(=O)(=O)Nc2nc3ccc(C)cc3s2)cc1 | inactive | 6.47
64 | Cc1ccccc1S(=O)(=O)NCC1CCCO1 (stereo not given) | inactive | -3.81
65 | CC(C)CN1CCN(Cc2cccn2-c2ccc(Cl)cn2)CC1CCO (stereo not given) | inactive | 10.5
66 | Cc1ccc(NS(=O)(=O)c2ccc(NC(=O)C3CCCO3)cc2)cc1 (stereo not given) | inactive | -28.7
67 | O=C(O)CCN=CC1=C(O)CC(c2ccccc2)CC1=O (stereo not given) | 1.03 µM (active) | 15.8
68 | CCOC(=O)N1CCN(C(=O)c2ccc3c(=O)n(CCc4ccc(OC)c(OC)c4)c(=O)[nH]c3c2)CC1 | 1.3 µM (active) | 12.7
69 | Cn1c2ccccc2c2nnc(SCC(=O)NC3CCCC3)nc21 | inactive | -23.7
70 | O=C(CCN1C(=O)/C(=C/c2ccccc2F)SC1=S)Nc1ccccn1 | inactive | 23.3
71 | CCN1CCCC1CNCc1ccc(Cl)cc1Cl (stereo not given) | 7.31 µM (active) | -167
72 | Cc1cc(C)cc(OCCNC(=O)c2ccc(Br)cc2)c1 | inactive | 5.31

Row | Compound | Potency | cell number change [%]
73 | Cc1ccc(S(=O)(=O)CCSc2nc(C)cc(C(F)(F)F)c2C#N)cc1 | 16.4 µM (active) | -21.5
74 | COc1ccc2c(c1)C(C)=CC(C)(C)N2C(=O)C(C)N1C(=O)c2ccccc2C1=O (stereo not given) | inactive | 1.95
75 | CN1CCCC(OC(=O)c2cc(Cl)cc(Cl)c2)C1 (stereo not given) | inactive | -19.2
76 | O=C(Nc1nnc(-c2ccccc2)s1)c1cccc(S(=O)(=O)N2CCOCC2)c1 | inactive | -9.5
77 | COc1cc(CC(=O)NCc2ccco2)cc(OC)c1OC | inactive | 
78 | CCCS(=O)(=O)N1CCCC(C(=O)Oc2ccc(Cl)cc2)C1 (stereo not given) | inactive | 14
79 | CCOC(=O)CN1C(=O)C2(OCCCO2)c2cc(Br)ccc21 | inactive | -7.87
80 | CCCc1cc(=O)oc2cc(OCC(=O)NCCc3ccc(S(N)(=O)=O)cc3)ccc12 | inactive | -10.3
81 | O=[N+]([O-])c1cccc(S(=O)(=O)NCCc2ccccc2)c1 | inactive | -15.1
82 | O=C(c1ccccc1)N1CCC(CC2CC(c3cccc(Br)c3)=NO2)(C(=O)NCC2CCCCC2)CC1 (stereo not given) | inactive | 21.3
83 | CC(=O)Nc1ccc(S(=O)(=O)n2cnc3ccccc32)cc1 | inactive | 13.3
84 | COc1ccc(OC)c(-c2csc(NC(=O)C3CSC4(C)CCC(=O)N34)n2)c1 (stereo not given) | inactive | 
85 | CCOc1ccc2nc(NCCNC(=O)CC)c(C#N)cc2c1 | inactive | 0.214
86 | COc1cccc(N2CCN(C(C)C(=O)NC34CC5CC(CC(C5)C3)C4)CC2)c1 (stereo not given) | 1.3 µM (active) | -27.6
87 | O=C(NCCOc1ccccc1)c1cc([N+](=O)[O-])ccc1N1CCOCC1 | inactive | -1.71
88 | CN(C)CC(=O)Nc1ccc2cn[nH]c2c1 | inactive | -1.8
89 | Cc1ccc(OCCOC(=O)c2cc(S(=O)(=O)N3CCCCC3)ccc2N2CCOCC2)cc1 | 5.17 µM (active) | -27
90 | O=C(Nc1c2c(nn1-c1ccccc1)CS(=O)C2)c1ccco1 (stereo not given) | inactive | -4.99
91 | CCn1cc(C(=O)N(C)CC(OC)OC)c(=O)c2cc(S(=O)(=O)N3CCOCC3)ccc21 | inactive | 3.42
92 | O=C(CN1C2CCCC1CC(NC(=O)c1ccco1)C2)Nc1ccccc1C(F)(F)F (stereo not given) | inactive | 1.61
93 | Fc1ccccc1C(c1nnnn1C1CCCC1)N1CCN(Cc2ccccc2)CC1 (stereo not given) | inactive | -15.7
94 | CCC(=O)Nc1ccc(NC(=O)c2ccccc2Cl)nc1 | inactive | 7.43
95 | CCOc1ccccc1-n1c(SCC(=O)N2CCOCC2)nnc1-c1ccccn1 | inactive | 1.75
